SW480 rereplic: A quantitative high throughput screen for small molecules that induce DNA re-replication in SW480 colon adenocarcinoma cells; 1.8% of 340,000 active; SW480 DNA re-replication, Hoechst DNA content imaging, 48 h; Potency, µM (doses to about 46.1 µM), hits mostly activators; note: nearly all actives have a fitted effect of over 55% in size
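Hoechst fluorescence of nuclei (405 nm excitation, 500-530 nm emission) measured by plate-scanning imager after 48 hr compound exposure at 37 C; re-replication scored as increased number of nuclei with elevated intensity.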
TDP1 cell noCPT: qHTS for Inhibitors of human tyrosyl-DNA phosphodiesterase 1 (TDP1): qHTS in cells in absence of CPT | DT40 Tdp1-/- hTDP1 cells, no CPT, ATP luminescence, 48 h | Potency, µM (series often up to 46.2 µM), most hits filed as inhibitors | 15% of 420,000 active | AID 686978, 2013; note: nearly all actives have a fitted effect of over 55% in size
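Growth kinetics read by CellTiter-Glo luminescence after ≥48 hr at 37 °C. Cells: DT40 Tdp1-/- stably carrying human TDP1, 400 per well, compound exposure in the absence of CPT (DMSO vehicle).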
IL1B secr inh: qHTS for Inhibitors of Inflammasome Signaling: IL-1-beta AlphaLISA Primary Screen; THP-1 LPS/ATP IL-1B secretion, AlphaLISA, 16 h; hits give low values; activity change, % at 57.5 µM; 4.7% of 360,000 active; AID 743279, 2014; in the data active = activity change below about -50%; inconclusive = mostly about -30% to -49%
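THP-1 cells pretreated 1 hr with compounds (up to 57.5 uM final), then stimulated with LPS (250 ng/mL final) plus ATP (1.25 mM final); secreted IL-1B measured by AlphaLISA after 16 hr, decreased signal indicating inhibition.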
MCF10A rereplic: A quantitative high throughput screen for small molecules that induce DNA re-replication in MCF 10a normal breast cells. Potency, µM (highest dose often 46.1 µM), most hits filed as activators. MCF 10A DNA re-replication, Hoechst nuclear intensity, 48 h. 2.9% of 350,000 active. AID 624296, 2012; note: nearly all actives have a fitted effect of over 50% in size
Chronic BCR inh: qHTS Assay to Find Inhibitors of Chronic Active B-Cell Receptor Signaling. ABC-DLBCL IkBa-CBG/CBR reporter, luminescence ratio, 4 h. Potency, µM (series often up to 46.1 µM), hits mostly inhibitors. 0.05% of 340,000 active; active = well fitted inhibition curve with a large enough effect in the signal ratio, with a control signal flat, not every such curve was filed as active; inconclusive = small, poorly fitted or top-dose-only effect, or effect the other way, or a change in a side signal; the % refers to the signal ratio
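Compounds up to 46 uM were incubated four hours with TMD8 cells whose green CBG68 luciferase is fused to IkappaBalpha; red CBR luminescence normalised the signal, and concentration-effect curves were fitted to fusion, red and ratio data.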
TDP1 cell CPT: qHTS for Inhibitors of human tyrosyl-DNA phosphodiesterase 1 (TDP1): qHTS in cells in presence of CPT; chicken DT40 Tdp1-/-;hTDP1 cells + 20 nM CPT, ATP luminescence, 48 h; Potency, µM (highest dose often 46.2 µM), actives largely listed as inhibitors; 12% of 420,000 active; AID 686979, 2013; note: nearly all actives have a fitted effect of over 55% in size
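Chicken DT40 Tdp1-/- cells complemented with human TDP1, 400 cells/well, exposed to compounds plus 20 nM camptothecin for at least 48 h at 37 C; viability read as ATP content by CellTiter-Glo luminescence.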
Numbers stand for hits; [ ] = remark or other dose. Shown are actives, neighbours in structure and some others; about 19% of the full set was active somewhere. Unless noted, calls come from the whole dose curve; as a rule, active = well fitted curve in the direction sought with a large enough effect; inconclusive = small, poorly fitted or top-dose-only effect, or another doubt; inactive = no such curve, though single readings can be large; an effect the other way counts as inactive or inconclusive.

Screening CCCc1ccc(-c2cc(C(=O)NCCc3ccc(S(N)(=O)=O)cc3)c3ccccc3n2)cc1 returned SW480 rereplic inactive, TDP1 cell noCPT 12µM, IL1B secr inh inconclusive, MCF10A rereplic inactive, Chronic BCR inh inconclusive and TDP1 cell CPT 15µM.
`C/C=C(/C)C(=O)O[C@@H]1c2c(ccc3ccc(=O)oc23)O[C@@H]1C(C)(C)OC(=O)/C(C)=C\C` gave SW480 rereplic inactive[9.22 µM], TDP1 cell noCPT 16µM, IL1B secr inh inactive, MCF10A rereplic inconclusive, Chronic BCR inh inactive and TDP1 cell CPT inconclusive.
For O=C1C2CC3N1CCC31c3ccccc3-n3c1c2ccc3=O (configuration not stated) the results were SW480 rereplic inactive, TDP1 cell noCPT inconclusive, IL1B secr inh inactive, MCF10A rereplic inactive and TDP1 cell CPT inconclusive.
`Cc1ccccc1NC(=O)Nc1nc(CN)cs1` gave TDP1 cell noCPT 23µM, IL1B secr inh inactive and TDP1 cell CPT 16µM.
`O=C(Nc1ccc(F)cc1)C1CCN(c2ncnc3c2nc2n3CCCCC2)CC1` gave SW480 rereplic inactive, TDP1 cell noCPT 18.4µM, IL1B secr inh inactive, MCF10A rereplic inactive, Chronic BCR inh inactive and TDP1 cell CPT inconclusive.
`COc1ccc2[nH]cc(CCNc3ncnc4ccc(-c5ccccc5C#N)cc34)c2c1` gave TDP1 cell noCPT 18.4µM and TDP1 cell CPT inconclusive.
Screening COc1ccc(C(=O)CN2C(=O)c3ccccc3S2(=O)=O)cc1 returned SW480 rereplic inactive, TDP1 cell noCPT inactive, IL1B secr inh inactive, MCF10A rereplic inactive, Chronic BCR inh inconclusive and TDP1 cell CPT inactive.
COc1ccccc1/C=C/C(=O)NNC(=O)c1cccs1 was read as SW480 rereplic inactive, TDP1 cell noCPT inactive, IL1B secr inh inactive, MCF10A rereplic inactive, Chronic BCR inh inconclusive and TDP1 cell CPT inactive.
For CN(C)c1ccc(S(=O)(=O)N2CCCCC2)cc1NC(=O)COc1ccccc1F the results were SW480 rereplic inactive, TDP1 cell noCPT inconclusive, IL1B secr inh inactive, MCF10A rereplic inactive, Chronic BCR inh inactive and TDP1 cell CPT inconclusive.
Screening N#CC(CC(=O)OCc1ccccc1)NC(=O)OCc1ccccc1 (configuration not stated) returned TDP1 cell noCPT inactive, IL1B secr inh inactive and TDP1 cell CPT inconclusive.
`Cc1ccc(S(=O)(=O)Cc2ccc(C(=O)N3CCN(c4cccc(Cl)c4)CC3)o2)cc1` gave TDP1 cell noCPT 0.651µM and TDP1 cell CPT 0.651µM.
Screening CCCOc1ccc(C2C(=O)N(C3CCC(C)CC3)CC(=O)N2CCC2=CCCCC2)cc1OC (configuration not stated) returned TDP1 cell noCPT inactive, Chronic BCR inh inconclusive and TDP1 cell CPT inconclusive.
